Measurements: the supplement of paper PMC7156485
± gives the standard deviation of the averaged measurements.

Tests used:
Conditions in all cases: concentration: 10 µM; 24 h
[1] = test system: HCC1569; experiment: cell number relative to DMSO (% of DMSO); higher = more cells (less growth inhibition / toxicity)
Procedure, shortened: (§1)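 HCC1569 and TDF cells (800 per well, 384-well plates, RPMI with 10% FBS) were treated with compounds at 10 µM for 24 h at 37 °C, in triplicate. Cells were fixed in 3.7% formaldehyde and stained with a rabbit anti-H1.0 antibody, an AlexaFluor 647 secondary and DAPI; six fields per well were imaged at ×10. H1.0 nuclear intensity or cell number is expressed as percent of the plate DMSO control, taking the median of replicates. HCC1569 values were smoothed for positional effects.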

[2] = test system: TDF; experiment: as above
Procedure, shortened: as §1

[3] = test system: TDF; experiment: H1.0 immunofluorescence intensity relative to DMSO (% of DMSO); higher = stronger H1.0 induction, active = 120 or more
Procedure, shortened: as §1

[4] = test system: HCC1569; experiment: H1.0 immunofluorescence intensity relative to DMSO (% of DMSO); higher = stronger H1.0 induction, active = 140 or more
Procedure, shortened: as §1
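Wherever H1.0 immunofluorescence intensity relative to DMSO is given: TDF is a line of transformed human dermal fibroblasts of mesenchymal origin.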
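Wherever cell number relative to DMSO is given: TDF denotes transformed human dermal fibroblasts of mesenchymal origin.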

| SMILES | cell number [1] | cell number [2] | H1.0 immunofluorescence intensity [3] | H1.0 immunofluorescence intensity [4] |
| --- | --- | --- | --- | --- |
| O=C(Nc1cc(C(F)(F)F)cc(C(F)(F)F)c1)c1cc(Cl)ccc1O | 57 | 52.7 | 115 (inactive) | 122 (inactive) |
| Cc1cn(C2CC(N=[N+]=[N-])C(CO)O2)c(=O)[nH]c1=O (stereo unspecified) [3'-Azido-3'-deoxythymidine] | 104.8 ± 0.49 | 101 ± 7.6 | 96.8 (inactive) | 97.8 (inactive) |
| CC1CN(S(=O)(=O)c2cccc3cnccc23)CCN1.Cl.Cl (stereo unspecified) | 111 | 109 | 86.2 (inactive) | 81.1 (inactive) |
| CCNC1CC(C)S(=O)(=O)c2sc(S(N)(=O)=O)cc21.Cl (stereo unspecified) [Dorzolamide.HCl] | 97 | 87.9 | 100 (inactive) | 95.5 (inactive) |
| Br.CN=c1nc(-c2ccccc2)n(-c2ccccc2)s1 | 97.5 | 107 | 90.9 (inactive) | 111 (inactive) |
| O=C(Oc1cc(S(=O)(=O)c2ccccc2)ccc1[N+](=O)[O-])c1ccc(Cl)cc1 [2-nitro-5-(phenylsulfonyl)phenyl 4-chlorobenzoate] | 99.5 | 87.8 | 96.7 (inactive) | 111 (inactive) |
| CC(N)(Cc1ccc(O)cc1)C(=O)O (racemic) [DL-alpha-Methyl-p-tyrosine] | 103 | 117 | 114 (inactive) | 106 (inactive) |
| NC(Cn1ccc(=O)c(O)c1)C(=O)O [L-Mimosine] | 101 | 86.3 | 105 (inactive) | 102 (inactive) |
| Cl.OCC1NCC(O)C(O)C1O (stereo unspecified) [1-Deoxynojirimycin hydrochloride] | 97.8 | 106 | 85.2 (inactive) | 91.8 (inactive) |
